Experimental data taken from PubChem BioAssay AID540321 (Johns Hopkins Ion Channel Center, 2011).
A number with no mark means an inactive call.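 How the source made its calls: active means Inhibition of the Kir2.1 potassium channel over 30% at some tested dose, plus a fitted dose response curve; inactive means no Kir2.1 inhibition at any dose, or no curve fitted.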

biological target: Inward rectifier potassium channel 2 (Mus musculus) (UniProt P35561); experiment: Kir2.1 channel inhibition, specificity check, SAR follow-up, selectivity assay for KCNK9 inhibitor project, cell-based, FluxOR thallium flux, CRC round 2 (AID 540321); conditions: Kir2.1-expressing cells; series mostly up to 30 µM; fluorescence ratio, lower = inhibition: at the top concentration
Sequence (P35561 whole entry, looked up): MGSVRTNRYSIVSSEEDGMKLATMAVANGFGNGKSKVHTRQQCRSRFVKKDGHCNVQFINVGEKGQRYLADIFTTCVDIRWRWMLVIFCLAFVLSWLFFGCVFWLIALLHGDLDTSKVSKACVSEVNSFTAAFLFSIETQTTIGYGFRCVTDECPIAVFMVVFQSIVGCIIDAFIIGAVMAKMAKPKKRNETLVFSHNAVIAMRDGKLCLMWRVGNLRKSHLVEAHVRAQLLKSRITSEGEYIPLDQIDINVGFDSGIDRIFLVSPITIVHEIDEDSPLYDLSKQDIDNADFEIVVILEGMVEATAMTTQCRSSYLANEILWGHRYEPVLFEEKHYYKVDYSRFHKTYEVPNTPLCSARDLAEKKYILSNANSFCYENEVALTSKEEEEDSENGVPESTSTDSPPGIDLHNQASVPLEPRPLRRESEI

Compound	fluorescence ratio, lower = inhibition
CCOc1ccccc1NC(=O)c1cccc(NC(=O)CC2CCCC2)c1	1.67
CCOc1ccccc1C(=O)Nc1cccc(NC(=O)c2ccccc2OC)c1	1.66
CC(C1CC2CCC1C2)n1c(-c2ccccc2Cl)n[nH]c1=S (stereo not given)	1.67
CC(C)(C)c1ccc(C(=O)Nc2cccc(NC(=O)c3ccccc3)c2)cc1	1.33
S=c1[nH]nc(-c2ccco2)n1CC1CCCCC1	1.26
CCOc1ccccc1C(=O)Nc1cccc(NC(=O)c2ccccc2C(F)(F)F)c1	1.97
CCOc1ccccc1NC(=O)c1cccc(NC(=O)CC2CCCCC2)c1	1.85
Cc1ccccc1-c1n[nH]c(=S)n1C(C)C1CC2CCC1C2 (stereo not given)	1.58
O=C(Nc1cccc(NC(=O)c2ccccc2C(F)(F)F)c1)c1ccccc1	1.48
Cc1cccc(C(=O)Nc2cccc(NC(=O)c3ccco3)c2)c1	1.75
O=C(Nc1cccc(NC(=O)c2cccc(Cl)c2)c1)c1ccccc1	1.25
O=C(Nc1cccc(NC(=O)c2ccccc2Cl)c1)c1ccccc1	1.36
CCOc1ccccc1NC(=O)c1cccc(NC(=O)c2cccc(C(F)(F)F)c2)c1	1.69
CCOc1ccccc1NC(=O)c1cccc(NC(=O)c2ccc(C(F)(F)F)cc2)c1	1.75
O=C(Nc1ccccc1Cl)c1cccc(NC(=O)C2CCCC2)c1	1.34
O=C(Nc1cccc(NC(=O)c2cccc(F)c2)c1)c1ccccc1	1.62
CC(C1CC2CCC1C2)n1c(-c2ccc(Cl)cc2)n[nH]c1=S (stereo not given)	1.69
CCOc1ccccc1NC(=O)c1cccc(NC(=O)c2ccccc2)c1	1.82

Compound	fluorescence ratio, lower = inhibition
CCOc1ccccc1NC(=O)c1cccc(NC(=O)c2ccccc2OC)c1	1.95
CCOc1ccccc1NC(=O)c1cccc(NC(=O)c2ccccc2Cl)c1	1.21
CCOc1ccccc1NC(=O)c1cccc(NC(=O)c2cccc(C)c2)c1	1.76
CCOc1ccccc1C(=O)Nc1cccc(NC(=O)C2CCCC2)c1	1.34
Cc1cccc(C(=O)Nc2cccc(NC(=O)c3ccccc3C(F)(F)F)c2)c1	1.51
O=C(Nc1cccc(NC(=O)c2ccncc2)c1)c1ccccc1	1.54
Cc1cccc(C(=O)Nc2cccc(NC(=O)c3cccc(C(F)(F)F)c3)c2)c1	1.59
COc1ccccc1NC(=O)c1cccc(NC(=O)c2ccccc2)c1	1.83
Cc1cccc(C(=O)Nc2cccc(NC(=O)c3ccccc3OC(F)(F)F)c2)c1	1.76
COc1ccccc1C(=O)Nc1cccc(NC(=O)c2ccccc2C)c1	1.71
COc1ccccc1NC(=O)c1cccc(NC(=O)C2CCCCC2)c1	1.61
CCOc1ccccc1NC(=O)c1cccc(NC(=O)C2CC2)c1	1.76
CCOc1ccccc1NC(=O)c1cccc(NC(=O)C2CCCO2)c1 (stereo not given)	1.75
CC(C)n1c(-c2ccco2)n[nH]c1=S	1.42
Cc1ccc(C(=O)Nc2cccc(NC(=O)c3ccccc3)c2)cc1	1.27
CCOc1ccccc1NC(=O)c1cccc(NC(=O)c2ccccc2OC(F)(F)F)c1	1.71
CCOc1ccccc1C(=O)Nc1cccc(NC(=O)c2cccc(C)c2)c1	1.72
